Data as given in PMC8384837, “Expanding the binding specificity for RNA recognition by a PUF domain”.
Substitutions are numbered along the chain they refer to.

How the values were obtained:
Assay in all cases: yeast three-hybrid, YBZ-1, SC-Leu-His + 0.5 mM 3-AT, 4 days
Details in all cases: tags: N-Gal4 AD-HA kept; label: inside an RPR1-promoter hybrid RNA with tandem MS2 sites; ssRNA
PUM1 PUF domain R4-FNQ = PUM1 PUF domain R4-FNQ (Homo sapiens, UniProt Q14671 828-1176, N971F;H972N)
In short: (§1)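 Pumilio-1 PUF domain libraries, randomized (NNK) at the three base-contacting residues of each repeat, were co-expressed with matching RNA elements from a centromeric plasmid in strain YBZ-1 (LexA–MS2 coat fusion, HIS3 reporter). Transformants were plated on SC-Leu (input) and SC-Leu-His + 0.5 mM 3-AT (selection) for four days, and repeat regions were PCR-amplified and Illumina-sequenced. The interaction score is the log2 change in variant frequency from input to selection, with pseudocount 1 where absent.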

PUM1 PUF domain R6-FRQ = biological target: T1, PUM1 PUF domain R6-FRQ (Homo sapiens, UniProt Q14671 828-1176, N1043F;Y1044R)
T1 sequence: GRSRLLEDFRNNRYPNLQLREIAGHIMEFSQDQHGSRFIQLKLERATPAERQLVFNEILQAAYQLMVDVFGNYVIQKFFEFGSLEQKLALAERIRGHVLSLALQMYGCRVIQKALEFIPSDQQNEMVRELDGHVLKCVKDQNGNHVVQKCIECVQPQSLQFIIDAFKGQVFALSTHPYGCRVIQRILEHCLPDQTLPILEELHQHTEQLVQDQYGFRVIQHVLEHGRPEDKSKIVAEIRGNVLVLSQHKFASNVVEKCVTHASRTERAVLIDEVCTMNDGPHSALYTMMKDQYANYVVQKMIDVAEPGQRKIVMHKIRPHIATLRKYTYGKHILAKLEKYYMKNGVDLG
In short: as §1

PUM1 PUF domain R5-PRL = PUM1 PUF domain R5-PRL (Homo sapiens, UniProt Q14671 828-1176, C1007P;Q1011L)
In short: as §1

PUM1 PUF domain R6-RFI = biological target: T2, PUM1 PUF domain R6-RFI (Homo sapiens, UniProt Q14671 828-1176, N1043R;Y1044F;Q1047I)
T2 sequence: T1 sequence with F216R, R217F, Q220I
In short: as §1

PUM1 PUF domain R5-RNC = PUM1 PUF domain R5-RNC (Homo sapiens, UniProt Q14671 828-1176, C1007R;R1008N;Q1011C)
In short: as §1

PUM1 PUF domain R6-GYM = biological target: T3, PUM1 PUF domain R6-GYM (Homo sapiens, UniProt Q14671 828-1176, N1043G;Q1047M)
T3 sequence: T1 sequence with F216G, R217Y, Q220M
In short: as §1

PUM1 PUF domain R4-SHF = PUM1 PUF domain R4-SHF (Homo sapiens, UniProt Q14671 828-1176, N971S;Q975F)
In short: as §1

PUM1 PUF domain R3-RSY = PUM1 PUF domain R3-RSY (Homo sapiens, UniProt Q14671 828-1176, C935R;R936S;Q939Y)
In short: as §1

PUM1 PUF domain R3-RAL = PUM1 PUF domain R3-RAL (Homo sapiens, UniProt Q14671 828-1176, C935R;R936A;Q939L)
In short: as §1

PUM1 PUF domain R3-VCK = PUM1 PUF domain R3-VCK (Homo sapiens, UniProt Q14671 828-1176, C935V;R936C;Q939K)
In short: as §1

PUM1 PUF domain R5-MYW = PUM1 PUF domain R5-MYW (Homo sapiens, UniProt Q14671 828-1176, C1007M;R1008Y;Q1011W)
In short: as §1

PUM1 PUF domain R5-SNN = PUM1 PUF domain R5-SNN (Homo sapiens, UniProt Q14671 828-1176, C1007S;R1008N;Q1011N)
In short: as §1

## GGCUAGAACUAGUGGAUCCCCCGGCGCCCGGCGGCUCGAGCCCGGGUAAGUGUAUAUAGUCUGCAUGCCGCCGGGCGCCAUGCCUGCAGGUCGACUCUAGAAAACAUG
PUM1 PUF domain R4-FNQ
  binding signal: 4.16 log2 enrichment (interaction score)

## GGCUAGAACUAGUGGAUCCCCCGGCGCCCGGCGGCUCGAGCCCGGGUAAGUGUAAAUAGUCUGCAUGCCGCCGGGCGCCAUGCCUGCAGGUCGACUCUAGAAAACAUG
PUM1 PUF domain R6-FRQ
  binding signal: 2.83 log2 enrichment (interaction score)
PUM1 PUF domain R5-PRL
  binding signal: 3.53 log2 enrichment (interaction score)
PUM1 PUF domain R6-RFI
  binding signal: 2.68 log2 enrichment (interaction score)
PUM1 PUF domain R5-RNC
  binding signal: 1.15 log2 enrichment (interaction score)
PUM1 PUF domain R6-GYM
  binding signal: 3.33 log2 enrichment (interaction score)

## GGCUAGAACUAGUGGAUCCCCCGGCGCCCGGCGGCUCGAGCCCGGGUAAGUGUACAUAGUCUGCAUGCCGCCGGGCGCCAUGCCUGCAGGUCGACUCUAGAAAACAUG
PUM1 PUF domain R4-SHF
  binding signal: 5.41 log2 enrichment (interaction score)

## GGCUAGAACUAGUGGAUCCCCCGGCGCCCGGCGGCUCGAGCCCGGGUAAGUGUAAUUAGUCUGCAUGCCGCCGGGCGCCAUGCCUGCAGGUCGACUCUAGAAAACAUG
PUM1 PUF domain R3-RSY
  binding signal: 2.82 log2 enrichment (interaction score)
PUM1 PUF domain R3-RAL
  binding signal: 3.32 log2 enrichment (interaction score)
PUM1 PUF domain R3-VCK
  binding signal: 2.57 log2 enrichment (interaction score)

## GGCUAGAACUAGUGGAUCCCCCGGCGCCCGGCGGCUCGAGCCCGGGUAAGUGUUAAUAGUCUGCAUGCCGCCGGGCGCCAUGCCUGCAGGUCGACUCUAGAAAACAUG
PUM1 PUF domain R5-MYW
  binding signal: 3.48 log2 enrichment (interaction score)
PUM1 PUF domain R5-PRL
  binding signal: 4.51 log2 enrichment (interaction score)
PUM1 PUF domain R5-SNN
  binding signal: 4.07 log2 enrichment (interaction score)
